A selection: hits, their analogues and other compounds. The true share with any hit is near 3.3%.
TLR4-MyD88 BLA = inhibitors of human TLR4-MyD88 binding | O00206+Q99836 | inhibition, % at 8.4 µM | HeLa CL3-4 TLR4/MyD88 BLA complementation, FRET ratio | AID 861 | 200,000 tested, 0.18% active; in the data active = inhibition above about 25%
PRMT1 FP inh = blocks human protein arginine methyltransferase 1; Q99873; recombinant PRMT1, activity-based probe fluorescence polarization; inhibition, % at 2.79 µM; 370,000 tested, 1.3% active; AID 652257;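 active = inhibition above about 21% made by adding two undisclosed values, limit read from the data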
Target sequence (Q99873 whole entry, looked up): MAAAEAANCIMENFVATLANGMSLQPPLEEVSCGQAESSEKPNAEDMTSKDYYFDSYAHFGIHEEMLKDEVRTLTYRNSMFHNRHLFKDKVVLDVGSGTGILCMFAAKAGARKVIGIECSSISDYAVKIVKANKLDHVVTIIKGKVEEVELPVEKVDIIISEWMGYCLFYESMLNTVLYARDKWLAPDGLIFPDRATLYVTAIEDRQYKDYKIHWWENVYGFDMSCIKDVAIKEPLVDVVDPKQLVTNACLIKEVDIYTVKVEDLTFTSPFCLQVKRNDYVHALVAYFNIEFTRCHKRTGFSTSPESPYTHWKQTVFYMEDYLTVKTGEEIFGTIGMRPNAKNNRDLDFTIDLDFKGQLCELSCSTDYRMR
ABHD5 PLIN5 PPI = blocks binding of human ABHD5 to perilipin-5; Split G. princeps luciferase complementation, luminescence, 4 h; inhibition, % at 4 µM; 360,000 tested, 0.78% active; Q00G26+Q8WTS1; AID 602281;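 active = inhibition above the mean inhibition across every tested compound plus 3 SD, cut at about 22% in these data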
TLR9-MyD88 block = inhibitors of human TLR9-MyD88 binding. 340,000 tested, 0.21% active. AID 504734. inhibition, % at 4.98 µM. CHO BLA complementation TLR9-MyD88, CCF4 FRET ratio;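 active = inhibition above the mean over all tested compounds plus 3 SD, cut at about 21% in these data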
NOD2-RIPK2 inh = inhibitors of human NOD2-RIPK2 interaction. AID 624267. inhibition, % at 4.98 µM. CHO BLA complementation NOD2-RIPK2, CCF4 ratio. 360,000 tested, 0.38% active. O43353; in the data active = inhibition above about 21%
rCAG RNA binder = binds r(CAG) RNA repeats | 370,000 tested, 1.3% active | inhibition, % at 3 µM | AID 651821 | r(CAG) RNA repeat, TO-PRO-1 dye displacement fluorescence;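 active = inhibition above the plate cutoff, the mean of all test compounds on that plate plus 3 SD, cut at about 35% in these data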;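 note: higher means more dye released from RNA so lower well fluorescence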
TLR9-MyD88 cf = confirmation of human TLR9-MyD88 binding inhibitors; 680 tested, 51% active; shares compounds with TLR9-MyD88 block; CHO TLR9/MyD88 BLA complementation, CCF4 FRET ratio; inhibition, % at 4.98 µM;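 active = mean inhibition across three repeats above about 21% taken from the earlier screen, limit read from the data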;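 note: blue over green emission ratio reports constitutive TLR9 MyD88 association via BLA complementation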
BLA counter-1 = counter-screen for TLR9-MyD88 inhibitors: non-selective beta-lactamase inhibitors | shares compounds with TLR9-MyD88 block | CHO-BLA cells, CCF4 FRET ratio, BLA reporter | inhibition, % at 4.98 µM | 680 tested, 7% active;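 active = mean inhibition above a 50% cutoff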;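 note: counterscreen of TLR9-MyD88 hits on CMV-driven BLA in CHO-K1 cells; higher means less blue over green ratio so more BLA blockade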
TLR9 CHO cytotox = counter-screen for TLR9-MyD88 inhibitors: cytotoxicity in CHO cells. shares compounds with TLR9-MyD88 block. luminescence. inhibition, % at 4.98 µM. 680 tested, 39% active; in the data active = inhibition above about 11%
ABHD5 PLIN5 conf = ABHD5-PLIN5 interaction inhibition, confirmed | shares compounds with ABHD5 PLIN5 PPI | 2,200 tested, 67% active | inhibition, % at 4 µM | biochemical ABHD5-PLIN5 interaction, luminescence; in the data active = inhibition above about 23%
HNF4 split-luc = active in HNF4 split-luciferase counter-screen for ABHD5-PLIN5 inhibitors | shares compounds with ABHD5 PLIN5 PPI | HNF4 dimerization, luminescence, biochemical | inhibition, % at 4 µM | 2,200 tested, 77% active | AID 651674;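 active = mean inhibition across replicate wells exceeding the computed hit threshold, cut at about 13% in these data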;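 note: light from luciferase halves that rejoin when HNF4 fusion proteins dimerize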
NOD2 RIPK2 conf = confirmation of human NOD2-RIPK2 interaction inhibitors; shares compounds with NOD2-RIPK2 inh; CHO cells, NOD2-RIPK2 BLA complementation, CCF4 FRET; inhibition, % at 4.98 µM; 1,200 tested, 70% active; AID 624370;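 active = mean inhibition across replicates above a set limit taken from the earlier primary screen, cut at about 21% in these data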
BLA counter-2 = hits BLA reporter in NOD2-RIPK2 inhibitor counterscreen | shares compounds with NOD2-RIPK2 inh | CHO BLA reporter, CCF4 FRET ratio | inhibition, % at 4.98 µM | 1,200 tested, 57% active | AID 624371;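 active = mean inhibition above the low-control mean inhibition plus three low-control SD, cut at about 11% in these data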
rCAG binder conf = r(CAG) RNA repeat binding, confirmation. inhibition, % at 3 µM. TO-PRO-1 dye displacement fluorescence. shares compounds with rCAG RNA binder. 4,300 tested, 70% active;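 active = inhibition above a per-plate cutoff, the mean inhibition of sample wells plus 3 SD, cut at about 35% in these data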;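 note: loss of TO-PRO-1 fluorescence as compound displaces dye from 1x1 AA loop RNA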
DNA CAG counter = counter-screen for rCAG RNA binders: DNA CAG dye complex inhibitors; shares compounds with rCAG RNA binder; AID 652068; inhibition, % at 3 µM; d(CAG) DNA oligo TO-PRO-1 dye displacement, fluorescence; 4,300 tested, 94% active;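 active = inhibition above its plate's cutoff, the mean test-well inhibition plus 3 SD, cut at about 4.8% in these data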;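 note: hits displace the dye from DNA and so lower well fluorescence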
PRMT1 inh conf = confirmation of human PRMT1 inhibitors | 3,300 tested, 42% active | inhibition, % at 2.79 µM | AID 687036 | shares compounds with PRMT1 FP inh | recombinant His-PRMT1, activity-based probe fluorescence polarization;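 active = mean inhibition across replicates above the hit cutoff derived for the earlier primary screen, cut at about 22% in these data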
Hits are given with their value; – = inactive; · = not tested or not shown.

SMILES	TLR4-MyD88 BLA	PRMT1 FP inh	ABHD5 PLIN5 PPI	TLR9-MyD88 block	NOD2-RIPK2 inh	rCAG RNA binder	TLR9-MyD88 cf	BLA counter-1	TLR9 CHO cytotox	ABHD5 PLIN5 conf	HNF4 split-luc	NOD2 RIPK2 conf	BLA counter-2	PRMT1 inh conf	others
CC1CCc2sc(C(=O)N3CCN(c4ncccn4)CC3)cc2C1 (configuration not stated)	·	–	–	–	–	–	·	·	·	·	·	·	·	·
CC(=O)c1c(C)nc2ccccc2c1N	–	–	–	–	–	–	·	·	·	·	·	·	·	·
O=C1CC(C(=O)N2CCc3ccccc32)CN1c1ccccc1 (configuration not stated)	·	–	–	–	–	–	·	·	·	·	·	·	·	·
CCCC(=O)OCCNc1cc(Sc2nccn2C)c2nonc2c1[N+](=O)[O-]	–	72	28	53	71	–	71	–	97	56	109	92	47	40
Nc1c(C(=O)N2CCCC2)sc2nc(-c3ccccc3)ccc12	·	34	–	30	34	–	32	–	–	·	·	52	61	–
O=[N+]([O-])c1cnc(Sc2ccncn2)s1	·	26	–	31	80	–	46	–	99	·	·	·	·	31
Cc1nnc(Sc2cc(NCCCO)c([N+](=O)[O-])c3nonc23)s1	–	91	27	36	41	–	64	–	99	49	111	60	18	84
Cc1ccc(S(=O)(=O)C=CS(=O)(=O)c2ccc(C)cc2)cc1	·	90	37	29	–	–	37	–	97	68	108	·	·	95
Nc1ccc2c3c(cccc13)-c1ccccc1-2	·	58	–	62	67	–	58	54	–	·	·	74	81	61
CCC(=O)OCCNc1cc(Sc2nc3ccccc3s2)c2nonc2c1[N+](=O)[O-]	–	68	–	39	49	–	61	–	98	·	·	75	14	76
CCC(=O)/C=C1/Sc2ccc(OC)cc2N1CC	–	–	–	–	–	–	·	·	·	·	·	·	·	·
CC(OC(=O)c1nc(Cl)ccc1Cl)C(=O)Nc1ccc2c(c1)OCCO2 (configuration not stated)	·	–	–	–	–	–	·	·	·	·	·	·	·	·
CN(C)CC1CC/C(=C\c2ccc(O)cc2)C1=O (configuration not stated)	·	53	92	28	65	–	24	–	97	93	107	·	·	45
O=S(=O)(/C=C/C=C/S(=O)(=O)c1ccccc1)c1ccccc1	·	25	90	26	87	–	27	–	98	91	111	77	38	28
C=CCOc1c(Br)cc(/C=C2/NC(=S)N(C(C)=O)C2=O)cc1OC	–	–	–	–	–	–	·	·	·	·	·	·	·	·
Cc1ccc(-c2nc3cnccn3c2Nc2c(C)cccc2C)o1	–	79	38	29	49	–	–	–	–	30	94	36	41	–
COc1ccccc1NS(=O)(=O)c1ccc(C(=O)NCC(c2ccco2)N2CCCCC2)cc1 (configuration not stated)	·	–	–	–	–	–	·	·	·	·	·	·	·	·
COc1ccc(C(=O)N2CCCC(CCC(=O)NCc3ccc(F)c(F)c3)C2)cc1F (configuration not stated)	–	–	–	–	–	–	·	·	·	·	·	·	·	·
Cc1nnc(Sc2cc(NCCO)c([N+](=O)[O-])c3nonc23)s1	–	85	50	21	–	–	23	–	98	52	114	·	·	89
O=[N+]([O-])c1c(Nc2cccc(O)c2)cc(Cl)c2nonc12	·	60	52	46	98	–	61	–	98	71	95	108	29	58
CC[C@@]1(O)C(=O)OCc2c1cc1n(c2=O)Cc2cc3c(CN(C)C)c(O)ccc3nc2-1	·	107	–	54	72	–	49	52	60	·	·	81	78	109
O=C(c1nnsc1S(=O)c1ccc(Cl)cc1)N1CCOCC1 (configuration not stated)	–	54	73	28	52	–	31	–	101	·	·	68	21	66
CCc1cccc(CC)c1N1C(=O)COCC1=O	·	–	–	–	–	–	·	·	·	·	·	·	·	·
CCSc1ncc(/C=N/Nc2ccccc2)n1C	–	–	–	–	–	–	·	·	·	·	·	·	·	·
Cc1ccccc1OCC(=O)OCC(=O)Nc1cc(S(=O)(=O)N2CCCCC2)ccc1Cl	·	–	–	–	–	–	·	·	·	·	·	·	·	·
SMILES	TLR4-MyD88 BLA	PRMT1 FP inh	ABHD5 PLIN5 PPI	TLR9-MyD88 block	NOD2-RIPK2 inh	rCAG RNA binder	TLR9-MyD88 cf	BLA counter-1	TLR9 CHO cytotox	ABHD5 PLIN5 conf	HNF4 split-luc	NOD2 RIPK2 conf	BLA counter-2	PRMT1 inh conf	others
COc1ccccc1N=c1oc2cc(O)ccc2cc1C(=O)NCC1CCCO1 (configuration not stated)	–	–	–	–	–	–	·	·	·	·	·	·	·	·
COc1ccc(OC)c(S(=O)(=O)N2CCC(C(=O)NCc3ccccn3)CC2)c1	·	–	–	–	–	–	·	·	·	·	·	·	·	·
CCc1nnc(NS(=O)(=O)c2ccc(NC(=O)c3ccccc3C)cc2)s1	–	–	–	–	–	–	·	·	·	·	·	·	·	·
O=C1C(Cl)=C(NCCc2ccccc2)C(=O)c2ccccc21	·	66	27	21	–	–	50	–	98	88	104	·	·	96
C=CCn1c(Sc2ncc([N+](=O)[O-])s2)n[nH]c1=O	·	75	–	32	63	–	44	–	99	·	·	77	15	61
O=C(NCC1(N2CCCCC2)CCCCC1)c1cccc(S(=O)(=O)Nc2ccc(F)cc2)c1	·	–	–	–	–	–	·	·	·	·	·	·	·	·

From PubChem
